Experimental data as given in PMC7819943, “Rice protein-binding microarrays: a tool to detect cis-acting elements near promoter regions in rice”.
Whole data set: some 68,000 sequences, median “fluorescence intensity (a.u.)” near 9,100, cut for the highest 2% near 16,000. This is one part of a sample in which the highest values are shown more often than they occur.

The sequences below were run against OsWRKY34 (Oryza sativa, UniProt Q0JBA9 1-250) (assay: protein-binding microarray (RPBM); PBS, 2% BSA, 51.3 ng/ul salmon testes DNA, 50 uM zinc acetate, 200 nM TF, 25 C, 1 h; high values mean tight binding). Settings: protein: recombinant; tags: N-terminal polyhistidine and DsRed monomer fusion (pET32a); label: CyDye5-dUTP incorporated in the synthesized complementary strand; 3' TTTTT single-stranded linker to array surface; dsDNA, one strand shown.
OsWRKY34, sequence (Q0JBA9 entry or part of it): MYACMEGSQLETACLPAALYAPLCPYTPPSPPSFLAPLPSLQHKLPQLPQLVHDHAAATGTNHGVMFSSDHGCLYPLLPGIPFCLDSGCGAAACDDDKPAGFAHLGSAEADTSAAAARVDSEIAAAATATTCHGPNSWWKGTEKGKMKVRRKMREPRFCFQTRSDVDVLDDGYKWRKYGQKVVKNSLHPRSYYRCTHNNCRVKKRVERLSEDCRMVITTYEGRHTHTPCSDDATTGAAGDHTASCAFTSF
Outline: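 Binding signal here means per-feature fluorescence intensity in arbitrary units. The values were read on an Axon 4000B scanner after a custom Agilent array, double-stranded by primer extension with Cy5-dUTP, was incubated with 200 nM protein at 25 °C for 1 h in PBS with 2% BSA, salmon testes DNA and 50 µM zinc acetate, then washed. The proteins were transcription factors with an N-terminal polyhistidine tag and DsRed, expressed in E. coli BL21-CodonPlus and purified on Ni–NTA.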

Row | Sequence | binding signal
1 | AGGCCTCCACGGCTCCACCTCCTTCCGCTTTCGCCTATCCCGGAGTCACCTAGTGCAG | 10000 fluorescence intensity (a.u.)
2 | GGTGACGGCGGCTGTCTTCTTCGTAGGGTGCGGGGTGGCTCGGAGTCACCTAGTGCAG | 8880 fluorescence intensity (a.u.)
3 | TCCTTTCCTACATGTCGCCTTTGCCGTCGCCTCAACCACACGGAGTCACCTAGTGCAG | 14200 fluorescence intensity (a.u.)
4 | TTTTTTTCGGTCTCAATATTTTTTTTTCTCACGTCTTTCGCGGAGTCACCTAGTGCAG | 10800 fluorescence intensity (a.u.)
5 | TCTCTCTTTCTTTCTATTTTTCTTTTCAGTCAGGTTAGTACGGAGTCACCTAGTGCAG | 11000 fluorescence intensity (a.u.)
6 | CGGTTTTGACGGACGTGGTGCCCACGTGGCTAGTTTGACTCGGAGTCACCTAGTGCAG | 8980 fluorescence intensity (a.u.)
7 | GCGCGGCGGCGGTGGGGTGGTAGTGGTGGTGGGTGGAATGCGGAGTCACCTAGTGCAG | 13500 fluorescence intensity (a.u.)
8 | ACCTCTAACCGCCACTAGTTTTTTATACTCTTCTCTATAGCGGAGTCACCTAGTGCAG | 8470 fluorescence intensity (a.u.)
9 | GACTTTTTAGCATATGTTTGACCGTTCGTCTTATTCAAAACGGAGTCACCTAGTGCAG | 10600 fluorescence intensity (a.u.)
10 | AGCGAGCGACGGGCGGGGCGGAGCGGGGCGGGGCTGCATTCGGAGTCACCTAGTGCAG | 16700 fluorescence intensity (a.u.)
11 | GAGGGGAGGGGTTTGGTTTGCTTGGACACTTTGGTTTGGTCGGAGTCACCTAGTGCAG | 20100 fluorescence intensity (a.u.)
12 | AGTATCAAGCGATACAGGAGCTCCTCACTCCATCTCTCTACGGAGTCACCTAGTGCAG | 8330 fluorescence intensity (a.u.)
13 | AACAAACCAACCTAGGATACTACTGTCAATTTTCACAACCCGGAGTCACCTAGTGCAG | 9280 fluorescence intensity (a.u.)
14 | GTTCCAGCCGCGTTTCCTCTCGCGGCGGCCTCGCCATTTCCGGAGTCACCTAGTGCAG | 9070 fluorescence intensity (a.u.)
15 | CTCGAGCGGCGGTGGGGATGGGGATGGGGCGGCGGCGACGCGGAGTCACCTAGTGCAG | 17000 fluorescence intensity (a.u.)
16 | ACATGCAACAGTGTGTCGTGCTTGTATTTCTGTTATCTGACGGAGTCACCTAGTGCAG | 8660 fluorescence intensity (a.u.)
17 | GGGAGGAGGAGGAGGAGAAGGGCGGCGGGAGGAGGGGCGACGGAGTCACCTAGTGCAG | 14000 fluorescence intensity (a.u.)
18 | AAAAAAGTCAACCCATGTACACCGTCCGATCTCCATCCGACGGAGTCACCTAGTGCAG | 8110 fluorescence intensity (a.u.)
19 | TAGCTCACATCGTTTTACGTATCTTCCCAATCTCCTGATCCGGAGTCACCTAGTGCAG | 8950 fluorescence intensity (a.u.)
20 | GCGGCGGTGGTTAGGGTTTGGGGCTCGTCGGCGTCGGCGACGGAGTCACCTAGTGCAG | 10900 fluorescence intensity (a.u.)
21 | CGTATTTTAATATATGACGCCCGCCGTTGACTTTTTGTCTCGGAGTCACCTAGTGCAG | 27800 fluorescence intensity (a.u.)
22 | TAGGAGGTGGCGGCCGGTGGTGGCGGATCCGGCGGCGGGGCGGAGTCACCTAGTGCAG | 8840 fluorescence intensity (a.u.)
23 | TATATGTTTGGCGCTCAAAACCTAATAGTAGTTCTTATGTCGGAGTCACCTAGTGCAG | 8300 fluorescence intensity (a.u.)
24 | GGTGGGTTGGGCCGTGATTTGTATGGACTTTATTTGTAAGCGGAGTCACCTAGTGCAG | 19000 fluorescence intensity (a.u.)
25 | AGCTGCCACAAGCCGAAGGCACGTTGACTTAAAAGAAGCCCGGAGTCACCTAGTGCAG | 10700 fluorescence intensity (a.u.)
26 | CACACACACCCTGTCGAGCGAATATGCATGTCTTCTCAAGCGGAGTCACCTAGTGCAG | 8960 fluorescence intensity (a.u.)
27 | TCTACAAACTTGGTCAAACTTAAAACAGTTTGACTTTGACCGGAGTCACCTAGTGCAG | 14600 fluorescence intensity (a.u.)

Row | Sequence | binding signal
28 | CGTTTTTTTTTTCATTCCATGTTTGCATTAGCTTCATTTCCGGAGTCACCTAGTGCAG | 13400 fluorescence intensity (a.u.)
29 | TCCTCATCTTGTGCTCTCAAGTGTTTTAAGTGCTCTCTTTCGGAGTCACCTAGTGCAG | 10500 fluorescence intensity (a.u.)
30 | CTCTCGTTGTTTTTGCTCTTTTGGGTTCGCTCGGAAGATGCGGAGTCACCTAGTGCAG | 8490 fluorescence intensity (a.u.)
31 | GCCACCTTTTGTTCCGCAACCGCAATGATTTCTTCTTCTTCGGAGTCACCTAGTGCAG | 14800 fluorescence intensity (a.u.)
32 | ATTTTTTCACGTTCGGACCTATGGTTTTTTTGCCACTTTGCGGAGTCACCTAGTGCAG | 8520 fluorescence intensity (a.u.)
33 | GTGTATTCTACTTAGTAATTTACTTGGCTTGAATTTTTTTCGGAGTCACCTAGTGCAG | 28900 fluorescence intensity (a.u.)
34 | ATGTATGACGCCGTTGACTTTTCGACCAACGTTTATTCGTCGGAGTCACCTAGTGCAG | 30200 fluorescence intensity (a.u.)
35 | AACATATAAACTCAAATCTCCAATTGTTTCCGCTACAAATCGGAGTCACCTAGTGCAG | 8100 fluorescence intensity (a.u.)
36 | AATTCGTACTTTTTCCTTTGTGTTTTGTCTATCTTAAATTCGGAGTCACCTAGTGCAG | 14300 fluorescence intensity (a.u.)
37 | TTATGGTTGTTTTCTTCGGTTCTTTGTTTTTTTAAAAAAACGGAGTCACCTAGTGCAG | 11600 fluorescence intensity (a.u.)
38 | GAAATGAGGGGTGGGATTGGGATTGGGATTGGAAAATGAACGGAGTCACCTAGTGCAG | 11800 fluorescence intensity (a.u.)
39 | AACGGTCAAACATGTGCTAAAAAGTCAACGGTGTCAAATACGGAGTCACCTAGTGCAG | 18600 fluorescence intensity (a.u.)
40 | CGCGGTGTGCCGGGGAGGGAGGTGGTGGTTGAGGTTGAGGCGGAGTCACCTAGTGCAG | 11700 fluorescence intensity (a.u.)
41 | GTGTTAGGTGCTGAGATTTTTGTACTTGCTTTATTATTTTCGGAGTCACCTAGTGCAG | 8860 fluorescence intensity (a.u.)
42 | GGGGAGGTGGAGATGAGATGAGGCGGCGGGGTGGCGGTGGCGGAGTCACCTAGTGCAG | 13700 fluorescence intensity (a.u.)
43 | CCATTATGGTGTTTCTTAGTTGTTTTTTTTGCCTTTTACTCGGAGTCACCTAGTGCAG | 8470 fluorescence intensity (a.u.)
44 | TCGTTGGTGGGTAGGTGGTGGAGATGGTGGTGGCGGCGGGCGGAGTCACCTAGTGCAG | 15600 fluorescence intensity (a.u.)
45 | CGTGTTGGGGTTCTCTTCCTGCTGCTTTGGCCACCTGGGACGGAGTCACCTAGTGCAG | 12500 fluorescence intensity (a.u.)
46 | GCGCGCCGCGCTCACGGGTGGGTCAAGGCAAGGGGAAGGGCGGAGTCACCTAGTGCAG | 9400 fluorescence intensity (a.u.)
47 | GTACTGGCTTGGCTGGGTCGGGCTCGGGCTGGGCCATGAACGGAGTCACCTAGTGCAG | 8340 fluorescence intensity (a.u.)
48 | ACGTTGTTTGTGTCACGCTTCTCAAATCCCTTGGTGTTCTCGGAGTCACCTAGTGCAG | 11700 fluorescence intensity (a.u.)
49 | ATGCGGCGGTGGCGGGAGGGAGGGACAGGGTTGGTGAAGTCGGAGTCACCTAGTGCAG | 17400 fluorescence intensity (a.u.)
50 | ATCCCCACCGTTGACCGAAGTTGACCTCCAAGAATCCTGACGGAGTCACCTAGTGCAG | 13800 fluorescence intensity (a.u.)
51 | GCTTTGAACACTCATCTCCTCACCGTGTTTGTTAGAGCTCCGGAGTCACCTAGTGCAG | 11200 fluorescence intensity (a.u.)
52 | TTTTGTCTCTTTCTGCTGCTGGAGTAGTATTGTTCATTTACGGAGTCACCTAGTGCAG | 9050 fluorescence intensity (a.u.)
53 | ATCCATCCGAGCTCTCTCTCTCTCTCTGTCTTCTCTCTACCGGAGTCACCTAGTGCAG | 10700 fluorescence intensity (a.u.)
54 | GTTGACGTCTCCCAAGTGCCACACCCGCCGCCACGTCACTCGGAGTCACCTAGTGCAG | 8880 fluorescence intensity (a.u.)
